Screening results: PubChem BioAssay, several laboratories
The list is not random: actives were taken first. Their share in the collection is about 4.2%.
AHR activator: activators of human aryl hydrocarbon receptor. 2.5% of 320,000 active. P35869. AHR-responsive luciferase reporter cells, luminescence. activation, % at 5 µM; in the data active = activation above about 47%;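 also: 0% = vehicle wells and 100% = reference agonist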
Target sequence (P35869 whole entry, looked up): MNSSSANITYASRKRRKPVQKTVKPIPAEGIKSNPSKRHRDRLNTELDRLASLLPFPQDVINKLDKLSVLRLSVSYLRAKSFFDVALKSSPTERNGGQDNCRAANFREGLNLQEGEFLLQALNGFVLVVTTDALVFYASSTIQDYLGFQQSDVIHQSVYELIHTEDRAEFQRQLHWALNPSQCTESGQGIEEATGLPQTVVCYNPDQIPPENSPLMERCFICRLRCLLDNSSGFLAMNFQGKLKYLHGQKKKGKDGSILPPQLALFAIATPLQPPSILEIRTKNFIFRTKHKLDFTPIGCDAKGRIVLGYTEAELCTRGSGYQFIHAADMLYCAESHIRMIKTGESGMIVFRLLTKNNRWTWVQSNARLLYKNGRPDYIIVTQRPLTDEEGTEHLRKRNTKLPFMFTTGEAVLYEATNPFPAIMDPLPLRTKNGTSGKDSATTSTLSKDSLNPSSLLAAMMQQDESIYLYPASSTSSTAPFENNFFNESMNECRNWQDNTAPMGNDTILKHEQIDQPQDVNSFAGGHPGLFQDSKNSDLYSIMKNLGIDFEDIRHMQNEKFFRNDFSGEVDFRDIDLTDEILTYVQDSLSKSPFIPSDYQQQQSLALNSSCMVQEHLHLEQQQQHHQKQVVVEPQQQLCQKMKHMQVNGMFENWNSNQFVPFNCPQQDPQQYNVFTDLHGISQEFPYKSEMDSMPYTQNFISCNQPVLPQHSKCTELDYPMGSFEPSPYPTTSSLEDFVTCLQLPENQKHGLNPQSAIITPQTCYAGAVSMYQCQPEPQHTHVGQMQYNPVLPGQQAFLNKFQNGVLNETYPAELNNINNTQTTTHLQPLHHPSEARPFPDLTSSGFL
GAA850 FXN act: frataxin GAA850 promoter activation | HEK293 lucGAA850 FXN promoter luciferase reporter, 24 h; percent of 10 µM SAHA response | 0.56% of 360,000 active | activation, % at 6 µM;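 active = activation above the average of all compounds screened plus 3 SD, cutoff fixed separately per campaign, cut at about 7.5% in these data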;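 also: 0% = DMSO wells and 100% = 10 µM SAHA wells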
esBAF inh: blocks esBAF chromatin remodeling in mouse ES cells; AID 602393; Bmi1-luciferase knock-in reporter, 24 h; 100% = twice the neutral-well signal; 2% of 350,000 active; reporter increase, % at 12.5 µM; in the data active = activation above about 40%; inconclusive = no clear call, values can overlap the other calls;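 also: 0% = median of the plate's neutral control wells and 100% = double that signal; a rise in the Bmi1 reporter signal indicates esBAF inhibition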
Wnt bcat act: activates Wnt/beta-catenin signaling in a reporter cell assay; activation, % at 9.35 µM; 1.2% of 300,000 active; activator, plate reader; AID 743398; in the data active = activation above about 30%, passing the limit was not always enough; inconclusive = no clear call, values can overlap the other calls;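 also: 0% = neutral control wells and 100% = positive control wells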
MITF act: increases MITF-driven TRPM1 promoter luciferase signal; SK-MEL-5 TRPM1-promoter luciferase, 24 h; % of positive control, neutral wells = 0; activation, % at 12.5 µM; 0.75% of 300,000 active; AID 588334;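 active = mean activation of at least 80% with every replicate also reaching 80%; inconclusive = mean reaches 80% but some replicate falls short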;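 also: 0% = neutral control wells and 100% = parthenolide positive control wells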
GAA30 counter: counter-screen for GAA850 frataxin promoter activators: GAA30 promoter activation; 66% of 1,900 active; HEK293 lucGAA30 FXN promoter luciferase, 24 h; DMSO = 0%, 5 µM ipriflavone = 100%; AID 588350; activation, % at 6 µM; shares compounds with GAA850 FXN act;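 active = mean activation above the mean of solvent-only control wells plus 3 SD, cut at about 22% in these data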;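 also: counterscreen of GAA850 promoter hits where activity marks nonselective or luminescence artifacts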
FXN GAA850 conf: confirmation of GAA850 frataxin (FXN) promoter activators; shares compounds with GAA850 FXN act; HEK293 lucGAA850 FXN promoter luciferase reporter, 24 h; 100% = activation by SAHA; activation, % at 6 µM; 86% of 1,900 active; AID 588351;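 active = mean activation above a set limit taken from the primary screen, cut at about 8% in these data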;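 also: 0% = DMSO wells and 100% = 10 µM SAHA wells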
Numbers without * were called inactive.

For CC1CC(C)CN(C(=O)c2cc3cc(Br)cc(Br)c3o2)C1 (stereo unspecified) the results were AHR activator -5, GAA850 FXN act 10*, Wnt bcat act 1, MITF act 83*, GAA30 counter 62* and FXN GAA850 conf 26*.
`Cc1oc(=O)c(NC(=O)c2ccccc2)cc1C(=O)c1ccccc1` gave AHR activator 0, GAA850 FXN act 8.2*, GAA30 counter 100* and FXN GAA850 conf 29*.
For Cn1c(=O)c(/C=C/c2ccc(F)cc2)nc2ccccc21 the results were GAA850 FXN act 5, Wnt bcat act 27 and MITF act 25.
For Clc1ccc(C=Cc2ccccn2)c(Cl)c1 the results were GAA850 FXN act 7.7*, esBAF inh -12, Wnt bcat act -1, MITF act 28, GAA30 counter 120* and FXN GAA850 conf 37*.
For CCOc1ccc(NC(=O)Cc2ccccc2)cc1 the results were AHR activator 19, GAA850 FXN act 8.4*, esBAF inh 66*, Wnt bcat act 35*, MITF act 83*, GAA30 counter 82* and FXN GAA850 conf 31*.
For C[C@H]1CN([C@@H](C)CO)C(=O)Cc2cc(NC(=O)Nc3ccc4c(c3)OCO4)ccc2O[C@@H]1CN(C)C(=O)NC1CCCCC1 the results were esBAF inh -2.
`COc1cc(/C(C)=N/Nc2ccc(C(=O)O)cc2)cc(OC)c1OC` gave AHR activator -4, GAA850 FXN act 3 and MITF act 35.
Screening C[C@@H](O)C#Cc1cnc2c(c1)C(=O)N([C@@H](C)CO)C[C@H](C)[C@@H](CN(C)C(=O)c1ccccc1)O2 returned esBAF inh -1.
For Cn1c(=O)oc2cc(S(=O)(=O)N3CCC(C(=O)NCc4ccc(F)cc4)CC3)ccc21 the results were AHR activator -1, GAA850 FXN act 11*, esBAF inh 4, Wnt bcat act -5, MITF act -11, GAA30 counter 14 and FXN GAA850 conf 6.
`C[C@@H]1CN([C@H](C)CO)S(=O)(=O)c2ccc(Br)cc2O[C@@H]1CN(C)Cc1ccncc1` gave esBAF inh 2.
C[C@H](CO)N1C[C@H](C)[C@H](CN(C)C(=O)N[C@H](C)c2ccccc2)OCc2ccccc2-c2c(n(C)c3ccccc23)C1=O was read as GAA850 FXN act 14*, esBAF inh 6, Wnt bcat act -1, GAA30 counter -6 and FXN GAA850 conf 4.
Screening OC[C@H]1O[C@@H](n2cnc3c(NC4CCCC4)nc(Cl)nc32)[C@H](O)[C@@H]1O returned AHR activator 3, GAA850 FXN act 8.5*, esBAF inh 12, Wnt bcat act 7, MITF act 10, GAA30 counter 31* and FXN GAA850 conf 18*.
`CCc1nc2ccc(C(=O)NCCN3CCNC3=O)cn2c1N(CC)Cc1cccc(Br)c1` gave GAA850 FXN act 15*, esBAF inh -3, Wnt bcat act -1, GAA30 counter 15 and FXN GAA850 conf 7.
O=C(NCCc1ccc(F)cc1)c1coc(=O)c(Br)c1 was read as AHR activator 0, GAA850 FXN act 10*, esBAF inh -4, Wnt bcat act 24, MITF act -19, GAA30 counter -6 and FXN GAA850 conf 17*.
Screening CN(c1ccc(C(=O)Nc2ccc3c(c2)OCCO3)cc1)S(C)(=O)=O returned AHR activator 3, GAA850 FXN act 9.2*, esBAF inh inconclusive, MITF act 45, GAA30 counter 93* and FXN GAA850 conf 29*.
For COc1cc2c(cc1OC)-c1nnc(-c3cccs3)n1C(C)(C)C2 the results were AHR activator 11, GAA850 FXN act 13*, esBAF inh -49, Wnt bcat act -2, MITF act -5, GAA30 counter 8 and FXN GAA850 conf 8.2*.
Cn1c(=O)c(/C=C/c2ccccc2)nc2ccccc21 was read as AHR activator 53*, GAA850 FXN act 8.1*, Wnt bcat act 0, MITF act 43, GAA30 counter 127* and FXN GAA850 conf 50*.
